High-throughput results (PubChem)
Only some compounds are listed: those with a hit (about 7.5% of all), similar ones and a draw of the others.
Rab9 prom act: activates the Rab9 promoter; 320,000 compounds, 2.8% hits; Potency, µM (top dose mostly 9.22 µM), without a hit: at the highest dose activation, negative = inhibition, hits mostly activators; Huh7 Rab9 promoter-luciferase reporter, luminescence, 24 h; also: % of control where 0% means no effect; nearly all actives have a fitted effect of over 60% in size
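Luciferase signal after 10 min detection reagent at ambient indicates Rab9 promoter upregulation; stably transfected Huh7 cells were treated 24 h with compound in DMSO at 37 °C, 5% CO2.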
FLuc counter: firefly luciferase modulation, counter-screen for miR-21 project. purified FLuc, Km substrates, luminescence inhibition. Potency, µM (titrated, usually from 57.5 µM), for inactives: top-dose activity change, negative = inhibition, usual class: inhibitors. 360,000 compounds, 6.9% hits. AID 588342;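 also: plate controls were vehicle for no effect and reference inhibitor for full effect; nearly all actives have a fitted effect of over 55% in size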
Target sequence (P08659 whole entry, looked up): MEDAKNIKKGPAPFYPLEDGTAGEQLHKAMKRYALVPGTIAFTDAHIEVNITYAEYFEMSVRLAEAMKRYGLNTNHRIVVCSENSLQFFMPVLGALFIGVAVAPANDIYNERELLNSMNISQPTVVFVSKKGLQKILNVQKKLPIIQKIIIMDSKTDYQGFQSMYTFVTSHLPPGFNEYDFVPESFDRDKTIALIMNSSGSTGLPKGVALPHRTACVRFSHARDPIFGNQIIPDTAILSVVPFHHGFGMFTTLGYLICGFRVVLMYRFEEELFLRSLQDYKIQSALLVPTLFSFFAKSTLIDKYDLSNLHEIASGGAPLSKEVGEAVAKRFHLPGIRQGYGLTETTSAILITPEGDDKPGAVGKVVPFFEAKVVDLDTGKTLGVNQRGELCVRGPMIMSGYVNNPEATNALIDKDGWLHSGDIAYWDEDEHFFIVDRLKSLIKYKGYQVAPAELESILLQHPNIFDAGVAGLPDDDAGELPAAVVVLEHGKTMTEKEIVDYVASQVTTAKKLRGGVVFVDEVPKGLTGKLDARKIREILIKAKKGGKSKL
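Purified P. pyralis luciferase (10nM final) with 10uM D-luciferin and 10uM ATP (Km levels) in 50mM Tris acetate pH 7.5, 10mM Mg acetate, 0.01% Tween-20, 0.05% BSA; qHTS 6-point titration, ~60 µM downward; luminescence read.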
NPC1 promoter act: NPC1 promoter activation; Huh7 NPC1 promoter luciferase reporter, 24 h; 320,000 compounds, 2.4% hits; Potency, µM (top dose mostly 9.22 µM), for inactives: top-dose activation, actives largely listed as activators; also: % of control where 0% means no effect; nearly all actives have a fitted effect of over 60% in size
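Stable NPC1-promoter luciferase Huh7 line; cpd (DMSO) 24 h, 37 °C, 5% CO2; Amplite luciferase reagent 10 min RT; luminescence readout. qHTS format.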
ELG1 genotoxic: inducers of genotoxicity in HEK293T ELG1-luciferase cells; HEK293T ELG1-luciferase reporter, luminescence, 16 h; Potency, µM (series often up to 46 µM), inactives show at the top dose activity change, positive = activation, actives largely listed as activators; 330,000 compounds, 1.3% hits; also: % of control where 0% means no effect; nearly all actives have a fitted effect of over 60% in size
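HEK293T cells expressing luciferase-tagged ELG1 were treated with compound or DMSO for 16 hr at 37°C. Luciferase activity was then read after 30 min with ONE-Glo at room temperature; rising signal flags genetic stress.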
SMN2 splice enh: SMN2 splice variant enhancement; HEK293 SMN2-luciferase splicing reporter, luminescence, 30-36 h; AID 1458; Potency, µM (titrated, usually from 46.1 µM), inactives show top-dose activity change, positive = activation, actives largely listed as activators; 210,000 compounds, 2.8% hits; also: % of control where 0% means no effect; nearly all actives have a fitted effect of over 55% in size
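HEK293 cells carry an SMN2 […]–luciferase reporter in which exon 7 inclusion puts luciferase in frame. Cells were plated 10-12 h before compound addition, then incubated 30-36 h at 37C. ONE-Glo luminescence was read; sodium butyrate at 4.5 mM final served as control.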
Active calls of the source: *; ? = inconclusive; nt = no result given; [ ] = another dose, or the depositor's remark. Calls follow the shape of the dose curve; as a rule, active = well fitted curve in the direction sought with a large enough effect; inconclusive = small, poorly fitted or top-dose-only effect, or another doubt; inactive = no such curve, though single readings can be large; an effect the other way counts as inactive or inconclusive. Potency is read from the fitted curve at half-maximal effect.

SMILES	Rab9 prom act	FLuc counter	NPC1 promoter act	ELG1 genotoxic	SMN2 splice enh
O=C(/C=C/c1ccc(Cl)cc1Cl)N1CCc2ccccc21	0.79µM*	0.6µM*	1.6µM*	6.5µM*	2.5µM*
Cc1c([N+](=O)[O-])c(C(=O)Nc2ccc3c(c2)OCCO3)nn1C	?	?	?	12µM*	13µM*
CNc1nn(-c2cccc(Cl)c2)nc1N	?	24µM*	?	11µM*	?
Fc1ccc2nc(Nc3ccccc3)sc2c1	2.2µM*	7.6µM*	2.8µM*	?	16µM*
O=C(O)c1cc(N/N=C/c2ccc3c(c2)OCO3)ccc1Cl	0.1µM*	0.76µM*	0.28µM*	?	4.5µM*
CC(C)c1ccc(-n2nc3ccc(N)cc3n2)cc1	0.45µM*	0.15µM*	0.89µM*	?	nt
COC(=O)N1CCC2(CCCN(c3ccccn3)C2)CC1	nt	nt	nt	nt	-23%
Oc1ccc(-c2nc3ccccn3c2Nc2ccc3c(c2)OCCO3)cc1	nt	19µM*	nt	nt	41%
N#Cc1ccccc1S(=O)(=O)c1ccccc1C(=O)Nc1ccccc1	8%	0%	-1%	0%	1%
Cc1cc(C)nc(NC(=O)c2cc(-c3ccc4c(c3)OCO4)nc3ccccc23)c1	-3%	?	-2%	-9%	nt
C/C(=N\Nc1cc(Cl)nc(C)n1)c1ccccc1	?	9.5µM*	?	9%	31%
CC(/C=N/NC(=O)c1cccs1)=C\c1ccco1	1.4µM*	6µM*	3.2µM*	9.2µM*	11µM*
CC(=O)N1CCOc2cc(S(=O)(=O)Nc3cccc(C(F)(F)F)c3)c(Cl)cc21	-3%	-1%	-3%	nt	nt
CCCn1c(C)nc2c(NCc3ccccc3)nc(C)nc21	nt	nt	nt	nt	-31%
Cc1cc(NC(=O)NCc2ccccc2)c(=O)n(Cc2ccccc2F)c1	20%	5.4µM*	11%	14%	nt
O=C(O)c1ccc(-c2nc(-c3ccc(Cl)cc3Cl)cs2)cc1	1.4µM*	8.5µM*	1.6µM*	?	11µM*
CCOc1ccc(-n2nnnc2-c2nc3ccccc3s2)cc1	2.5µM*	2.1µM*	?	18µM*	-55%
CC(C)N1CCC2(CC1)N=C(c1ccc3c(c1)OCO3)CC(c1cc(Cl)ccc1O)N2 (stereo not given)	-1%	17µM*	-4%	-16%	-23%
O=C(N=C1SC2CS(=O)(=O)CC2N1Cc1ccc(F)cc1)C1CCCO1 (stereo not given)	1%	-1%	-1%	0%	nt
Oc1ccc(-c2csc(Nc3cccc4ccccc34)n2)cc1O	6%	?	-7%	4%	nt
CCCCN(C(=O)c1cc2c(s1)CCC2)c1c(N)n(CCCC)c(=O)[nH]c1=O	2%	-2%	0%	21%	nt
CC(Sc1nnc(NC2CCCCC2)s1)C(=O)Nc1ccc2c(c1)C(=O)c1ccccc1C2=O (stereo not given)	?	?	?	4%	10µM*
O=C(O)c1cccc(NS(=O)(=O)c2ccc(C3CCCCC3)cc2)c1	-3%	27µM*	-4%	2%	17%
COc1cc(/C=N/Nc2nc3ccccc3s2)ccc1OC(=O)c1ccccc1F	?	?	24%	6.5µM*	?
O=C(CCC(=O)c1ccc(Cl)cc1)OCn1nnc2ccccc2c1=O	nt	nt	nt	0%	nt
SMILES	Rab9 prom act	FLuc counter	NPC1 promoter act	ELG1 genotoxic	SMN2 splice enh
Cc1csc(NC(=O)c2oc3ccccc3c2C)n1	3.5µM*	1.7µM*	3.2µM*	?	nt
CC(=O)N1CCN(c2ccc(NC(=O)c3ccco3)cc2)CC1	?	17µM*	?	?	nt
CCCSc1nc2c(cnn2-c2ccccc2)c(=O)n1N	0.79µM*	5.4µM*	4.5µM*	?	nt
CCOc1c(Cl)cc(/C=C/C(=O)N(CC)CC(=O)NCc2cccs2)cc1OC	-2%	3%	-4%	-16%	nt
O=C(NNC(=O)c1ccccc1Cl)c1cccnc1	16%	-11%	-2%	4%	nt
Cc1ccccc1NC(=O)c1nc2nccc(C)n2n1	3.5µM*	?	?	?	14µM*
O=C(/C=C/c1cccs1)c1ccc([N+](=O)[O-])cc1	9%	4.3µM*	0%	2%	nt
N=c1oc2ccc(Cl)cc2cc1C(=O)Nc1ccc(F)cc1	3.5µM*	?	3.5µM*	?	nt
O=C(COc1cccnc1[N+](=O)[O-])c1c[nH]c2ccccc12	12%	?	17%	6%	nt
CCc1noc(C)c1C(=O)Nc1ccc(S(=O)(=O)N2CCC(C)CC2)cc1	-3%	0%	-5%	15%	nt
N#Cc1ccccc1Cn1c(=O)n(Cc2ccc(C(=O)NC3CCN(Cc4ccccc4)CC3)cc2)c(=O)c2ccccc21	nt	-1%	nt	nt	-2%
Cc1nn(-c2ccccc2)c(Cl)c1/C=N/NC(=O)c1ccccc1F	2.2µM*	8.5µM*	?	?	nt
O=C(CNC(=O)c1cccs1)OCC(=O)c1ccc([N+](=O)[O-])cc1	-5%	0%	7%	-3%	nt
O=C(CC1CCCC1)Nc1ccc2c(c1)CCC2	3.5µM*	13µM*	2.5µM*	?	?
O=C(Nc1cccnc1)c1ccc([N+](=O)[O-])s1	-22%	0%	0%	2%	nt
Nc1ccc(N)c([N+](=O)[O-])c1	nt	nt	nt	nt	10%
C=CCN(c1ccccc1)S(=O)(=O)c1cccc(C(=O)Nc2ncccc2O)c1	0%	4%	-5%	-4%	nt
COc1cn(-c2ccccc2)nc1C(=O)Nc1ccc(C)cc1	?	8.5µM*	?	-7%	nt
Cn1c(-n2c(-c3ccco3)nc3ccccc3c2=O)nc2ccccc21	-5%	21µM*	0%	-1%	-10%
O=C(O)CCSCc1ccccc1	nt	nt	nt	nt	-1%[9.22 µM]
Cc1csc(NC(=O)c2nc3nccc(C)n3n2)n1	?	?	?	?	14%
COc1cc(/C=C2/C(=O)NN(c3cccc(C)c3)C2=O)ccc1OC(=O)c1ccco1	8%	?	-4%	?	6%
CC(C)[C@H](NC(=O)c1ccc(Br)cc1)C(=O)NC1CCCCC1	2%	-18%	12%	7%	nt
Cc1ccc(C2Nc3ccccc3-c3nc4ccccc4n32)o1 (stereo not given)	?	11µM*	?	?	11µM*
CC(C(=O)N1CCN(C(=O)c2ccco2)CC1)n1sc2ccccc2c1=O (stereo not given)	0%	5%	0%	2%	nt
SMILES	Rab9 prom act	FLuc counter	NPC1 promoter act	ELG1 genotoxic	SMN2 splice enh
Cc1ccc(N=Nc2c(N)[nH]n3c(=O)cc(C)nc23)cc1	0%	17µM*	2%	-6%	19%
CCN1C(=O)[C@H]2[C@@H](c3ccc(C)cc3)N3C(=O)N(c4cccc(F)c4)C(=O)[C@@]3(C)[C@H]2C1=O	-6%	0%	1%	0%	nt
O=C(N/N=C/c1ccc2ccccc2c1)c1ccc(COc2ccc3c(c2)CCC3)o1	?	2.7µM*	?	?	?
CCc1ccc(C2=NN(CCC(=O)NCCc3ccccc3)C(=O)CC2)cc1	nt	-2%	nt	nt	nt
O=C(Cn1ccc2cc(S(=O)(=O)N3CCCC3)ccc21)NCc1ccco1	4%	2%	1%	0%	nt
O=C(Nc1ccc2c(c1)OCO2)c1cc(-c2ccncc2)nc2ccccc12	5%	?	2%	-2%	13%
